Our source for the binding signal values is PMC12864922, “TDP-43 directly inhibits mRNA accumulation in neurites through modulation of mRNA stability”.

In all, about 9,900 sequences were measured (“r (bound/input frequency ratio)”: median about 0.7, highest 2% from about 6.5 on). This excerpt belongs to a sample that is enriched for the highest values.

The chains are these.
B1: ENSMUSG00000031028.156|Tub (ssRNA)
RNA: GGGAGUUCUACAGUCCGACGAUCGCUUCGAUAUCCGCAUGCUAAGCUCCCAUUAUUGCCAGCAUGCCAUGAUCAGUGAGGGCUGUGUGCCAUGCUUAGGGGGAUGGCGCAGGGUGAGGGGAGCAGAGGAUAUUUUAGGGCCACAAGAGCUCAGAGGUAGCGGACCUCUGUGUGGUUCACCAACAGCAAUGCUGAUCCCUGAGUAUAGGGCACAUGUCUCUUGGUUACCUCACUGGUUAAUGGCAGAGUUGAGAACCUCAAAUUCUUUUGUUCCUACUGUUGCCCAGAAACUAGACUCUCUGACCUCUUGCGGUCGCACUAGUGUGGAAUUCUCGGGUGUCAAGG
B2: ENSMUSG00000031028.651|Tub (ssRNA)
RNA: GGGAGUUCUACAGUCCGACGAUCGCUUCGAUAUCCGCAUGCUAGCUGAAAUGUAGAGUGUUCUAUAGAGCAUCUCAGUAGCAUAGAAGGAGAAGCCCAGCUCCAACCUCCUGGACCCCAUACUGGUGACCAGCUUGGUGAGGACAGGCAAAAUUUCUCUAGCUGAGAGCACACUUAGCCAGUUUUCACGCCUAGAACAUAUAUGUCGAUUUGCACAUGAUUGUCUUUUCCUAUUUUGGAGUGGUCAGACAUUUUAUUUUUGUUCAAAAUUAUCUGGAGUUUUAGACAAACUUGCAAAACUGUGCUCUUGCGGUCGCACUAGUGUGGAAUUCUCGGGUGUCAAGG
B3: ENSMUSG00000090935.711|Synj2bp (ssRNA)
RNA: GGGAGUUCUACAGUCCGACGAUCGCUUCGAUAUCCGCAUGCUAAAGAACUGGGCUAAGUCCAGAGCUCUGCUCUCUGAGCAUCUGCCCCAGAUACAGAGGCAGAGUAUGAAGUGGAACAUUGUUUUAUUCCUAGGUGCUCAGGACAGACUGAUCAACCUCCAGUAACAUAUGUGGUUAGUAAGUGCUUCAGCUUGUGUAGCCAUUAAUAACCAAGUCAUAGGAUUGUGAAUCUAAAAUACUCCUGGGUAAAAUUUGUAUUAGAAUGGAAAAAAAAAUGAGGGUCAGAAAGGUGAGCUAACUUCCUCUUGCGGUCGCACUAGUGUGGAAUUCUCGGGUGUCAAGG
B4: ENSMUSG00000029636.217|Wasf3|154:158;247:254 (ssRNA)
RNA: GGGAGUUCUACAGUCCGACGAUCGCUUCGAUAUCCGCAUGCUAAUAAGUCUGUGAUAUCCGCAGGCUUGGGUUACAGGGAGGACCUUGCAGAGGGACCAGGACACUGCCUUCCCUUAGGUGCAUUAUUUACGUGGCCUGCAGCUCUUAAUAUCUCUCACUGUUUAUGAAAAGAAAGAUUCAGAUCCGGGGUGACAUACACACAGUUGACAGGGAAUGCCUGUGGGAUAAUUAAAAAUGGUUUUUGCUCAUGAGUUUGGGAUGUCACCCAGCCGCCCACAUCGCCUGCUAACACACACGACGCCCUCUUGCGGUCGCACUAGUGUGGAAUUCUCGGGUGUCAAGG
B5: ENSMUSG00000031028.206|Tub (ssRNA)
RNA: GGGAGUUCUACAGUCCGACGAUCGCUUCGAUAUCCGCAUGCUACCAGAGAUGAAACCCCUCCGAGUUAAUGUAUAAGGUUGGAAACCUUUCAGUAGGGAAUCAGGCAGUUCCCUGUUGAAAGUUGUCUGAGUUUUUGCACACCAUUCUGAUCUGAUGUGGCCUGUGCCUGGCUCCUCUAUGAGGACUUCGAGCUGUGCACAGACCUUAGCAGGACCACUGCACACUUUGUGUCUGUGUGACAGGCAGCCCAAGGGUUCUGGGGCUGGGCUUGGACACGCCCUCCAUUGGGAUGGCACCACUCACUCUUGCGGUCGCACUAGUGUGGAAUUCUCGGGUGUCAAGG
B6: ENSMUSG00000058297.231|Spock2 (ssRNA)
RNA: GGGAGUUCUACAGUCCGACGAUCGCUUCGAUAUCCGCAUGCUAAACCAUGCCCCAGACUCUAUUUAAAGCCCUAUAGCAUAUAUGAAUAGAGAACGGUGUAUCUAUCAGAGGGGACCACACUGAGCAGCUAGGCCCUGAUGCCAUGCCUCAGCACGCCCUCAGACCUCCAGGCCGGGUGGAAGGGGCUUUUACCCAGAUGUCCUGUGGGGUUUUGUGUGUCUAUUGCUCCCCACUUCCCCCUCUCAAAGGAAAUUUCCUUGAUAUAUUUGAUGAAGAAUUCCUUACCUGGGCCUCUGAUACCCCUCUUGCGGUCGCACUAGUGUGGAAUUCUCGGGUGUCAAGG
B7: ENSMUSG00000061578.43|Ksr2|85:91;96:100 (ssRNA)
RNA: GGGAGUUCUACAGUCCGACGAUCGCUUCGAUAUCCGCAUGCUAAGCCACAGACUGAGCACACCACCUCGGACUGUGGAGACCAAGACACAUGCCCAGUGGGCAGACUCAGACUCACACGCUGGACCACACACACCGCAACACACUACACAUGGACAGGGCCAACUGCUAUCCUUCUGCCUGGACGAGCCAGCUGUGGAGUGUCCCAGCUGUGCUAUCCUGGAACACAGAACCAGGAUGGAACCAGAAACAAUACACCUGCUCCGUUGUCAAGGCUUCUAGGCCAAGGUCAGGGUAGGGAGGUGCUCUUGCGGUCGCACUAGUGUGGAAUUCUCGGGUGUCAAGG
B8: ENSMUSG00000029636.220|Wasf3 (ssRNA)
RNA: GGGAGUUCUACAGUCCGACGAUCGCUUCGAUAUCCGCAUGCUACAGGCUUGGGUUACAGGGAGGACCUUGCAGAGGGACCAGGACACUGCCUUCCCUUAGGUGCAUUAUUUACGUGGCCUGCAGCUCUUAAUAUCUCUCACUGUUUAUGAAAAGAAAGAUUCAGAUCCGGGGUGACAUUGUGUCAGUUGACAGGGAAUGCCUGUGGGAUAAUUAAAAAUGGUUUUUGCUCAUGAGUUUGGGAUGUCACCCAGCCGCCCACAUCGCCUGCUAUGUGUGUGGACGCCUGUCCGCUUGGCCAGCUACUCUUGCGGUCGCACUAGUGUGGAAUUCUCGGGUGUCAAGG
B9: ENSMUSG00000029636.163|Wasf3 (ssRNA)
RNA: GGGAGUUCUACAGUCCGACGAUCGCUUCGAUAUCCGCAUGCUACAUGGAAGCUUGGCUUUAGCUGAGAGAUGCCACCAGCUGUUCACAACCCAUGGUGCUGUGGCUAGAUUCCUGCUCAGUCUCUCAAACAGGGCCACACCCCUCCUGAAGCACAGCUCUCUUCUCUCCUGUUGUCGGCACAUUUUCAAUUUUAAAAAGUACCUCACAAGAUAAACUUGAUUCAGCCAGUUGCCCGGGCAGAGACCUGACUUCCCCUCUCCUGCCCUGAUCCUUUUUACCAAAUGGCGAUUCCAUAGUCCUGGCUCUUGCGGUCGCACUAGUGUGGAAUUCUCGGGUGUCAAGG

Chain of TDP-43 (Q13148 whole entry): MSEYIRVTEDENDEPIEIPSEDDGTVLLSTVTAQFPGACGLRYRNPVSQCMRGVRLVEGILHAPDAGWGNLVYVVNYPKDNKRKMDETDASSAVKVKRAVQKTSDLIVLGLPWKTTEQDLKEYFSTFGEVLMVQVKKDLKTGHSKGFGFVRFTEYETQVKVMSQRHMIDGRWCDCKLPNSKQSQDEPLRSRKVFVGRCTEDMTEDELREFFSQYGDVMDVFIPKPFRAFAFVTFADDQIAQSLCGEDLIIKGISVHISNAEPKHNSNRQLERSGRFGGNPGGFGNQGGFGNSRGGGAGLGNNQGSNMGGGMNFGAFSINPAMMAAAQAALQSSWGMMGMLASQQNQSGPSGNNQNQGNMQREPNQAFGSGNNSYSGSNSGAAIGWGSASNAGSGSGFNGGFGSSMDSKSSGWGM

The target in this assay is TDP-43 (Homo sapiens, UniProt Q13148 1-414). The assay can be described thus: RNA Bind-n-Seq with designed 260-mer pool; 25 mM Tris-HCl, 150 mM KCl, 3 mM MgCl2, BSA (printed 500 mg/mL), 20 units/mL SUPERase IN; pH not stated; 500 nM RNA pool, 1 h, 4 C; TDP-43 5, 50, 500 nM; high values mean tight binding. The settings on record: protein: recombinant; tags: SBP (GST cleaved off with PreScission; pGEX-GST-SBP). The gist of the method:
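Streptavidin beads captured recombinant SBP-tagged TDP-43 at 5, 50 or 500 nM, and the beads were incubated for 1 h at 4 °C with 500 nM of an in vitro-transcribed pool of 260-nt 3′ UTR oligos in 25 mM Tris-HCl, 150 mM KCl, 3 mM MgCl2, BSA and SUPERase IN. After washing, bound RNA was eluted with biotin, reverse transcribed, PCR-amplified and sequenced. Binding is reported as R, the mapped-read-normalized abundance of each oligo in the bound sample divided by its abundance in the input. Two independent protein batches served as duplicates.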
Turning to B1, the binding signal is 0.518 R (bound/input frequency ratio).
The value for B2 was 0.18 R (bound/input frequency ratio); that for B3 was 1.47 R (bound/input frequency ratio).
The value for B4 was 1.49 R (bound/input frequency ratio).
Take B5: the binding signal was 1.26 R (bound/input frequency ratio).
The value for B6 was 0.453 R (bound/input frequency ratio).
In the case of B7, the binding signal was 0.525 R (bound/input frequency ratio).
Consider B8, for which the binding signal is 3.17 R (bound/input frequency ratio).
With B9, the binding signal is 0.217 R (bound/input frequency ratio).
